Assay results: ChEMBL document CHEMBL3433997, “St. Jude Leishmania screening dataset” (2016)

Assays:
Assay type in all cases: functional
[1] = molecular target: Solute carrier family 2, facilitated glucose transporter member 1 (Homo sapiens) (UniProt P11166); assay: ST_JUDE_LEISH: Cytotoxicity at 2uM final concentration against transgenic Leishmania Mexicana promastigotes LmGLUT1 that are glucose transport deficient and complemented with the human glucose transporter GLUT1. Activity is measured by DNA content using SYBR green in vitro
[2] = molecular target: Hexose transporter 1 (Plasmodium falciparum) (UniProt O97467); assay: ST_JUDE_LEISH: Cytotoxicity at 2uM final concentration against transgenic Leishmania Mexicana promastigotes LmPfHT that are glucose transport deficient and complemented with the Plasmodium falciparum hexose transporter. Activity is measured by DNA content using SYBR green in vitro
[3] = molecular target: Glucose transporter (Leishmania mexicana) (UniProt O61059); assay: ST_JUDE_LEISH: Cytotoxicity at 2uM final concentration against transgenic Leishmania Mexicana promastigotes LmGT2 that are glucose transport deficient and complemented with the L. Mexicana glucose transporter 2. Activity is measured by DNA content using SYBR green in vitro

Sequence of Solute carrier family 2, facilitated glucose transporter member 1 (Homo sapiens) (P11166 whole entry): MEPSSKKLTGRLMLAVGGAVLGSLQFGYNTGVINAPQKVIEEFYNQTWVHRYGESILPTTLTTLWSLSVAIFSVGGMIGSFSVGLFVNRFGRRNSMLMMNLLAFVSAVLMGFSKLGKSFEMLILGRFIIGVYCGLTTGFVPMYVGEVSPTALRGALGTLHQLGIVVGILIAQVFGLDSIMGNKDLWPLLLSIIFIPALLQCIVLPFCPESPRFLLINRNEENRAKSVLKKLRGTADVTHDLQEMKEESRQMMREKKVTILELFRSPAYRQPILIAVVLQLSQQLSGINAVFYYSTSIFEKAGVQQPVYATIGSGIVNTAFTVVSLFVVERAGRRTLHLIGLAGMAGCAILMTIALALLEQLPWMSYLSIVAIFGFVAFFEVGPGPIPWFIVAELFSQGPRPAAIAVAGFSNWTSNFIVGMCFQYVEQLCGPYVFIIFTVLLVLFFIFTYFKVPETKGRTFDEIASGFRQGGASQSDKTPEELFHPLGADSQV

| SMILES | inhibition [1] | inhibition [2] | inhibition [3] |
| --- | --- | --- | --- |
| CCNC(=O)CCc1cccc(Br)c1 | -1.73% | -1.52% | -1.62% |
| CC1CCN(c2nc(C(=O)Nc3ccc(F)cc3C(F)(F)F)c(C(C)C)s2)CC1 | 1.3% | 2.16% | 2.29% |
| COc1ccc(C2=[N+]([O-])c3ccccc3C2=O)cc1 | 0.97% | 0.24% | -0.74% |
| c1cncc(-c2cc(N3CCc4ccccc4C3)nc(-c3ccncc3)n2)c1 | 8.78% | 7.89% | 4.28% |
| COc1cc(Cc2cnc(NCCN3CCNCC3)nc2N)ccc1OCc1ccc(C(F)(F)F)cc1 | 3.49% | 4.49% | 6.93% |
| CCCCN1C(=N)NC(c2ccccc2)(c2ccccc2)C1=O | 5.12% | 3.94% | 3.58% |
| COc1ccc(NC(=O)[C@H](Cc2ccccc2)Nc2cc(C)nc(NCCOc3ccccc3)n2)cc1 | 4.06% | 2.78% | 2.55% |
| CC(C)(C)c1ccc(CN2CCC(CNC(=O)c3cc(-c4cccc(F)c4)cs3)C2)cc1 (stereo not given) | 4.3% | 4.53% | 4.16% |
| O=C(NCCCCCN1CCCN(C(=O)Nc2ccc(F)c(C(F)(F)F)c2)CC1)C1CC1c1ccc(Cl)c(Cl)c1 (stereo not given) | 2.53% | 2.1% | 0.2% |
| c1ccc2c(NCCCCCCCCNc3ccnc4ccccc34)ccnc2c1 | -0.47% | 0.85% | 1.12% |
| CC(C)c1ccc2c(c1)c(SC(C)(C)C)c(CC(C)(C)C#N)n2Cc1ccc(Cl)cc1 | 3.18% | 0.69% | -0.23% |
| COc1ccc(-c2cccc(NC(=O)c3ccc(C#N)cc3)c2)cc1CN1CCN(C)CC1 | 16.1% | 14.8% | 11.3% |
| C#CC[C@@H](NC(N)=O)C(=O)O | -0.51% | 1% | 0.41% |
| COc1ccc(CCN(C)CCOc2ccc(NC(=O)COc3ccc4sc5ccccc5c(=O)c4c3)cc2)cc1OC | 3.46% | 4.33% | 1.11% |
| Nc1ncc(-c2ccc3[nH]ccc3c2)c2ccc(-c3ccncc3)cc12 | 10% | 10.2% | 9.5% |
| Cc1ccc(C)c(S(=O)(=O)NCC2CCN(Cc3ccc(O)cc3)CC2)c1 | 41.3% | 7.78% | -2.61% |
| CCN(CC)c1ccc2nc(N)nc(N)c2c1 | 8.53% | 16.5% | 7.56% |
| Cc1ccc(-c2nnc3c4ccccc4c(C)nn23)cc1S(=O)(=O)N1CCN(CCO)CC1 | 0.38% | 0.96% | -0.93% |
| CC(C)CCN1CCCN(Cc2cccc(NC(=O)c3ccc(-c4ccccc4)cc3)c2)CC1 | 2.17% | 0.14% | -0.09% |
| COc1ccccc1CNC(=O)c1cc(OC)c(OC)cc1NC(=O)c1cccs1 | 10.5% | 6% | 4.4% |
| CCN(CC)CCNc1c2ccc(Cl)cc2nc2ccc(OC)nc12 | 3.46% | 3.09% | 3.99% |
| CC(C)CCNCc1ccc(OCc2cccc(C(=O)Nc3ccccc3)c2)c(I)c1 | 3.34% | 3.14% | 1.47% |
| Cc1cc(N)c2cc(NC(=O)c3cc4ccccc4s3)ccc2n1 | -0.05% | -1.3% | -0.52% |
| O=C(Nc1ccc(S(=O)(=O)N2CCOCC2)cc1)c1cc(-c2cc(Cl)ccc2O)n[nH]1 | 0.98% | 0.88% | 0.85% |
| Cc1cc(NC(=O)NCCN2CCC(NS(=O)(=O)c3ccc(Br)cc3)C2)c2ccccc2n1 (stereo not given) | 4.43% | 3.86% | 3.49% |

| SMILES | inhibition [1] | inhibition [2] | inhibition [3] |
| --- | --- | --- | --- |
| Cc1cc(NCCCCCCCCNc2cc(C)nc3ccccc23)c2ccccc2n1 | -0.97% | 1.84% | 0.69% |
| Cn1c2c(c3ccccc31)CN(CCC1(c3ccc(Cl)c(Cl)c3)CN(C(=O)c3ccccc3)CCO1)CC2 (stereo not given) | 2.15% | 1.72% | 2.38% |
| CC1CCN(CCNC(=O)c2ccc3c(=O)n(Cc4ccc(Cl)cc4)c(=S)[nH]c3c2)CC1 | 1.28% | 2.93% | 1.91% |
| NCc1cccc(-c2ccccc2CNC2CCN(Cc3ccccc3)CC2)c1 | 6% | 5.52% | 6.92% |
| N#Cc1cccc(NC(=O)Nc2cccc(-c3ccc(-c4nc5cc(C(F)(F)F)ccc5[nH]4)cc3)c2)c1 | 2.29% | 2.13% | -7.53% |
| CCOc1cc(C(=O)Nc2cccnc2)ccc1-c1nc2cc(Cl)c(Cl)cc2[nH]1 | 1.75% | 0.16% | -0.85% |
| Cn1cnnc1Sc1ccc(CN2CCOc3ccc(C4=CCCCC4)cc3C2)o1 | 0.65% | 1.97% | 1% |
| O=C(NCCNc1noc(-c2sccc2Br)n1)c1ccc(Cl)cc1 | -1.4% | 3.34% | -0.91% |
| Cc1cccc2nc(-c3cccc(-c4cccc(NC(=O)Cc5c[nH]cn5)c4)c3)[nH]c12 | 1.54% | 2.27% | 2.94% |
| Cc1cc(N[C@@H](Cc2ccccc2)C(=O)NCCc2ccccc2)nc(NCCc2cccs2)n1 | 3.32% | 0.76% | 1.55% |
| O=c1ccc2ccc(F)c3c2n1CC3CN1CCC(NCc2cccc(-c3cccs3)c2)CC1 (stereo not given) | 6.55% | 8.34% | -6.19% |
| COc1ccc(CNC(=O)NC2CCN(c3ccnc(Nc4ccc(F)cc4)n3)C2)cc1 (stereo not given) | 7.84% | 5.37% | 7.65% |
| OC(CNCCc1ccccc1)Cn1c2ccc(Cl)cc2c2cc(Cl)ccc21 (stereo not given) | -1.53% | -1.78% | -2.27% |
| CN(C)CCN1CCN(Cc2cccc(-c3csc(-c4nc5ccccc5[nH]4)c3)c2)CC1 | 0.51% | 2.44% | 2.16% |
| CC(=NNC(=N)N)c1ccc2c(c1)Cc1ccccc1-2 | -1.01% | 0.42% | -1.5% |
| CCc1ccc(Cc2cnc3nc(N)nc(N)c3c2C)cc1 | 8.4% | 13.2% | 8.26% |
| Cc1cccc2nc(-c3cccc(-c4ccc(NC(=O)C(C)CN(C)C)cc4)c3)[nH]c12 (stereo not given) | -2.74% | 0.04% | -1.14% |
| C=CC[C@@H](C(=O)OCC)[C@@H]1[C@@H](N(CC=C)C(=O)OC(C)(C)C)CCN1C(=O)OCc1ccccc1 | 2.71% | 1.22% | 1.42% |
| COc1cccc(C=NN=c2cc(C)[nH]c3ccccc23)c1 | 3.57% | 3.07% | 3.02% |
| CN(C)CCCNc1ncnc2c1[nH]c1ccc(F)cc12 | 7.06% | 7.08% | 7.71% |
| CC(C)(C)c1ccc2[nH]c(-c3ccc(C(=O)NC4CCN(Cc5ccccc5)CC4)s3)nc2c1 | 3.39% | 2.69% | 1.79% |
| COc1ccc(-n2ncc(C(=O)N3CCC4(C3)C(=O)N(c3ccccc3)c3ccccc34)c2C)cc1 (stereo not given) | 1.9% | 2.74% | 0.94% |
| O=C(NCCN1CCCC1)c1cccc(-c2ccc(-c3nc4ccccc4[nH]3)s2)c1 | 3.42% | 1.36% | 4.63% |
| CCc1cc(=O)[nH]c(-n2nc(C)cc2NC(=O)CC(c2ccccc2)c2ccccc2)n1 | 11.2% | 15.2% | -1.68% |
| CC1(C)N=C(N)N=C(N)N1OCc1cccc2c1ccc1ccccc12 | 0.96% | 2.76% | 0.32% |

| SMILES | inhibition [1] | inhibition [2] | inhibition [3] |
| --- | --- | --- | --- |
| COc1cccc(Nc2nc(C)cc(NCc3ccc(-n4ccnc4)cc3)n2)c1 | 4.08% | 13.7% | 8.06% |
| Cc1ccc2[nH]c(C)cc(=NN=Cc3cccc(F)c3)c2c1 | 5.05% | 7% | 3.38% |
| Cc1cccc2nc(-c3cccc(-c4cccc(NC(=O)Nc5ccc(Cl)c(Cl)c5)c4)c3)[nH]c12 | -0.37% | -0.17% | -0.99% |
| Cc1cc(N2CCCC2)nc(Nc2ccc(NC(=O)c3ccc4c(c3)OCO4)cc2)n1 | 13.5% | 3.61% | 5.78% |
| O=C(NCc1ccc(Cl)c(Cl)c1)[C@H]1CNCCN1C(=O)c1ccccc1 | 2.83% | 1.69% | 2.44% |
| O=C(/C=C/c1ccc(Cl)c(Cl)c1)NCCCCCN1CCCN(C(=O)Nc2ccc(OC(F)F)cc2)CC1 | 3.05% | 1.15% | 0.91% |
| c1cc(-c2ccc(CN3CCCCC3)cc2)cc(-c2nc3ccccc3[nH]2)c1 | 1.85% | 0.49% | 0.96% |
| CCc1ccc(NC(=O)c2cccc(CN3CCCN(Cc4ccc(OC)cc4)CC3)c2)cc1 | 1.52% | 0.1% | 0.16% |
| N#Cc1ccc(N/C(=N\c2ccc(-c3ccccc3)cc2)NCc2cccnc2)c(O)c1 | 6.14% | 1.66% | 5.44% |
| O=C(CN1CCN(C(=O)c2ccco2)CC1)Nc1ccccc1Br | -1.39% | -1.64% | -3.97% |
| O=C(Nc1ccc(CN2CCN(S(=O)(=O)c3ccc(Cl)s3)CC2)cc1)c1cccs1 | 8.13% | 7.45% | 5.63% |
| Cc1ccc(NC(=O)c2ccc(CN3CCCN(CC4CCCCC4)CC3)cc2)cc1 | 7.01% | 8.37% | 9.64% |
| COCCN(C)c1ccc(C(=O)Nc2ccccc2)cc1NS(=O)(=O)Cc1ccccc1 | 10.2% | 8.35% | 3.54% |
| c1ccc(-c2cc(NCCCCNc3cc(-c4ccccc4)nc4ccccc34)c3ccccc3n2)cc1 | 6.88% | 7.17% | 6.81% |
| Clc1ccc(-c2cc(-c3csc(NCCN4CCOCC4)n3)on2)c(Cl)c1 | 12.4% | 9.19% | 10.6% |
| CCCN(CCC)CCCN(CCCN(CCC)CCC)c1cc(C)nc(Nc2ccc(Cl)cc2)n1 | 3.33% | 1.71% | 2.52% |
| Cc1cnccc1/C=C/c1cccc(OCCN2CCc3ccc(S(C)(=O)=O)cc3CC2)c1 | 1.95% | 2.77% | 1.68% |
| CCN(C)c1cc(C(=O)N[C@@H](Cc2ccccc2)[C@H](O)CNC(C)(C)c2cccc(OC)c2)cc(N2CCCC2=O)c1 | 1.69% | 0.79% | 4.41% |
| Cc1cccc(NC(=O)Nc2ccc(I)c(OCCN(C)C)c2)c1C | 15.2% | 9.78% | 10.1% |
| CCCC(=O)c1cnc2c(Oc3cc(Cl)ncn3)cccc2c1Nc1ccccc1C | 6.96% | 4.84% | 6.89% |
| CC(C)COc1ccc(Cl)cc1Cc1ccc(-c2nc3ccc(Cl)cc3[nH]2)o1 | -1.56% | 2.55% | 1.16% |
| CCCC(C)Nc1nc(C)cc(N[C@@H](CC(C)C)C(=O)NCc2ccc(C)cc2)n1 (stereo not given in full) | 3.04% | 4.01% | 0.38% |
| COc1ccc(-c2ccc(NC(=O)c3cccc(C#N)c3)cc2)cc1CN1CCC(O)CC1 | -0.68% | -0.84% | 2.05% |
| CCCCc1ccc(C(=O)Nc2ccc3nc(N4CCN(C)CC4)cc(C)c3c2)cc1 | 2.19% | 3.48% | 3.48% |
| COc1cccc(O)c1CN1CCC2(CCCN(Cc3ccc(F)cc3)C2)C1 (stereo not given) | 1.04% | 2.73% | -0.21% |
